Measured values from the supplement of paper PMC4466140.

Molecular target: AgAbp1
Assay: SPOT peptide array binding signal intensity (averaged, normalized) (arbitrary units (background-subtracted, floor 0; scale differs between SH3 domains)); higher = stronger binding of the SH3 domain to the peptide
Procedure, shortened: (§1)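 To measure binding, SH3 domains from four yeast species were fused to GST, expressed in E. coli BL21(DE3) and purified on glutathione Sepharose. Each domain was incubated at 10 μg/ml overnight at 4°C on cellulose membranes with synthetic 15-mer peptides whose cysteines were replaced by serines. Anti-GST antibody, an HRP anti-mouse secondary and luminol were used for detection, and images were quantified with Genespotter. Reported binding signal is normalized, background-subtracted spot intensity averaged over replicates, in arbitrary units that differ between domains.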

Binder | SPOT peptide array binding signal intensity
GAGERPRLVPRPINV | 13

Molecular target: AgBbc1
Assay: as above
Procedure, shortened: as §1

Binder | SPOT peptide array binding signal intensity
GAGERPRLVPRPINV | 148

Molecular target: AgBem1-D1
Assay: as above
Procedure, shortened: as §1

Binder | SPOT peptide array binding signal intensity
GAGERPRLVPRPINV | 23

Molecular target: AgBzz1-D1
Assay: as above
Procedure, shortened: as §1

Binder | SPOT peptide array binding signal intensity
GAGERPRLVPRPINV | 27

Molecular target: AgBzz1-D2
Assay: as above
Procedure, shortened: as §1

Binder | SPOT peptide array binding signal intensity
GAGERPRLVPRPINV | 33

Molecular target: AgCyk3
Assay: as above
Procedure, shortened: as §1

Binder | SPOT peptide array binding signal intensity
GAGERPRLVPRPINV | 6

Molecular target: AgFus1
Assay: as above
Procedure, shortened: as §1

Binder | SPOT peptide array binding signal intensity
GAGERPRLVPRPINV | 4.5

Molecular target: AgHof1
Assay: as above
Procedure, shortened: as §1

Binder | SPOT peptide array binding signal intensity
GAGERPRLVPRPINV | 8.5

Molecular target: AgHse1
Assay: as above
Procedure, shortened: as §1

Binder | SPOT peptide array binding signal intensity
GAGERPRLVPRPINV | ≤ 0

Molecular target: AgLsb1
Assay: as above
Procedure, shortened: as §1

Binder | SPOT peptide array binding signal intensity
GAGERPRLVPRPINV | 9

Molecular target: AgLsb4
Assay: as above
Procedure, shortened: as §1

Binder | SPOT peptide array binding signal intensity
GAGERPRLVPRPINV | 28

Molecular target: AgMyo5
Assay: as above
Procedure, shortened: as §1

Binder | SPOT peptide array binding signal intensity
GAGERPRLVPRPINV | 0.5

Molecular target: AgNbp2
Assay: as above
Procedure, shortened: as §1

Binder | SPOT peptide array binding signal intensity
GAGERPRLVPRPINV | ≤ 0

Molecular target: AgRvs167
Assay: as above
Procedure, shortened: as §1

Binder | SPOT peptide array binding signal intensity
GAGERPRLVPRPINV | 2

Molecular target: AgSho1
Assay: as above
Procedure, shortened: as §1

Binder | SPOT peptide array binding signal intensity
GAGERPRLVPRPINV | ≤ 0

Molecular target: AgSla1-D1-D2
Assay: as above
Procedure, shortened: as §1

Binder | SPOT peptide array binding signal intensity
GAGERPRLVPRPINV | ≤ 0

Molecular target: AgSla1-D3
Assay: as above
Procedure, shortened: as §1

Binder | SPOT peptide array binding signal intensity
GAGERPRLVPRPINV | 1

Molecular target: CaAbp1-D1
Assay: as above
Procedure, shortened: as §1

Binder | SPOT peptide array binding signal intensity
GAGERPRLVPRPINV | 17

Molecular target: CaAbp1-D2
Assay: as above
Procedure, shortened: as §1

Binder | SPOT peptide array binding signal intensity
GAGERPRLVPRPINV | 8

Molecular target: CaBbc1
Assay: as above
Procedure, shortened: as §1

Binder | SPOT peptide array binding signal intensity
GAGERPRLVPRPINV | 314

Molecular target: CaBem1-D1
Assay: as above
Procedure, shortened: as §1

Binder | SPOT peptide array binding signal intensity
GAGERPRLVPRPINV | 68.5

Molecular target: CaBzz1-D1
Assay: as above
Procedure, shortened: as §1

Binder | SPOT peptide array binding signal intensity
GAGERPRLVPRPINV | 109

Molecular target: CaBzz1-D2
Assay: as above
Procedure, shortened: as §1

Binder | SPOT peptide array binding signal intensity
GAGERPRLVPRPINV | 51.2

Molecular target: CaCyk3
Assay: as above
Procedure, shortened: as §1

Binder | SPOT peptide array binding signal intensity
GAGERPRLVPRPINV | 285

Molecular target: CaFus1
Assay: as above
Procedure, shortened: as §1

Binder | SPOT peptide array binding signal intensity
GAGERPRLVPRPINV | ≤ 0

Molecular target: CaHof1
Assay: as above
Procedure, shortened: as §1

Binder | SPOT peptide array binding signal intensity
GAGERPRLVPRPINV | 0.5

Molecular target: CaHse1
Assay: as above
Procedure, shortened: as §1

Binder | SPOT peptide array binding signal intensity
GAGERPRLVPRPINV | ≤ 0

Molecular target: CaLsb1
Assay: as above
Procedure, shortened: as §1

Binder | SPOT peptide array binding signal intensity
GAGERPRLVPRPINV | 0.75

Molecular target: CaLsb4
Assay: as above
Procedure, shortened: as §1

Binder | SPOT peptide array binding signal intensity
GAGERPRLVPRPINV | 102

Molecular target: CaMyo5
Assay: as above
Procedure, shortened: as §1

Binder | SPOT peptide array binding signal intensity
GAGERPRLVPRPINV | 6.5

Molecular target: CaNbp2
Assay: as above
Procedure, shortened: as §1

Binder | SPOT peptide array binding signal intensity
GAGERPRLVPRPINV | ≤ 0

Molecular target: CaRvs167
Assay: as above
Procedure, shortened: as §1

Binder | SPOT peptide array binding signal intensity
GAGERPRLVPRPINV | 3.5

Molecular target: CaRvs167-3
Assay: as above
Procedure, shortened: as §1

Binder | SPOT peptide array binding signal intensity
GAGERPRLVPRPINV | ≤ 0

Molecular target: CaSho1
Assay: as above
Procedure, shortened: as §1

Binder | SPOT peptide array binding signal intensity
GAGERPRLVPRPINV | 21

Molecular target: CaSla1-D1-D2
Assay: as above
Procedure, shortened: as §1

Binder | SPOT peptide array binding signal intensity
GAGERPRLVPRPINV | 15.5

Molecular target: CaSla1-D3
Assay: as above
Procedure, shortened: as §1

Binder | SPOT peptide array binding signal intensity
GAGERPRLVPRPINV | 0.75

Molecular target: ScAbp1
Assay: as above
Procedure, shortened: as §1

Binder | SPOT peptide array binding signal intensity
GAGERPRLVPRPINV | 10

Molecular target: ScBbc1
Assay: as above
Procedure, shortened: as §1

Binder | SPOT peptide array binding signal intensity
GAGERPRLVPRPINV | 29.5

Molecular target: ScBem1-D1
Assay: as above
Procedure, shortened: as §1

Binder | SPOT peptide array binding signal intensity
GAGERPRLVPRPINV | ≤ 0

Molecular target: ScBzz1-D1
Assay: as above
Procedure, shortened: as §1

Binder | SPOT peptide array binding signal intensity
GAGERPRLVPRPINV | 13

Molecular target: ScBzz1-D2
Assay: as above
Procedure, shortened: as §1

Binder | SPOT peptide array binding signal intensity
GAGERPRLVPRPINV | 44.5

Molecular target: ScCyk3
Assay: as above
Procedure, shortened: as §1

Binder | SPOT peptide array binding signal intensity
GAGERPRLVPRPINV | 53

Molecular target: ScFus1
Assay: as above
Procedure, shortened: as §1

Binder | SPOT peptide array binding signal intensity
GAGERPRLVPRPINV | ≤ 0

Molecular target: ScHof1
Assay: as above
Procedure, shortened: as §1

Binder | SPOT peptide array binding signal intensity
GAGERPRLVPRPINV | 3.25

Molecular target: ScHse1
Assay: as above
Procedure, shortened: as §1

Binder | SPOT peptide array binding signal intensity
GAGERPRLVPRPINV | 4.5

Molecular target: ScLsb1
Assay: as above
Procedure, shortened: as §1

Binder | SPOT peptide array binding signal intensity
GAGERPRLVPRPINV | 98.2

Molecular target: ScLsb2
Assay: as above
Procedure, shortened: as §1

Binder | SPOT peptide array binding signal intensity
GAGERPRLVPRPINV | 4.5

Molecular target: ScLsb3
Assay: as above
Procedure, shortened: as §1

Binder | SPOT peptide array binding signal intensity
GAGERPRLVPRPINV | 531

Molecular target: ScLsb4
Assay: as above
Procedure, shortened: as §1

Binder | SPOT peptide array binding signal intensity
GAGERPRLVPRPINV | 20

Molecular target: ScMyo3
Assay: as above
Procedure, shortened: as §1

Binder | SPOT peptide array binding signal intensity
GAGERPRLVPRPINV | 47.5

Molecular target: ScMyo5
Assay: as above
Procedure, shortened: as §1

Binder | SPOT peptide array binding signal intensity
GAGERPRLVPRPINV | 4

Molecular target: ScNbp2
Assay: as above
Procedure, shortened: as §1

Binder | SPOT peptide array binding signal intensity
GAGERPRLVPRPINV | 8

Molecular target: ScPex13
Assay: as above
Procedure, shortened: as §1

Binder | SPOT peptide array binding signal intensity
GAGERPRLVPRPINV | 1

Molecular target: ScRvs167
Assay: as above
Procedure, shortened: as §1

Binder | SPOT peptide array binding signal intensity
GAGERPRLVPRPINV | 91.3

Molecular target: ScSho1
Assay: as above
Procedure, shortened: as §1

Binder | SPOT peptide array binding signal intensity
GAGERPRLVPRPINV | 13.5

Molecular target: ScSla1-D1-D2
Assay: as above
Procedure, shortened: as §1

Binder | SPOT peptide array binding signal intensity
GAGERPRLVPRPINV | 25.5

Molecular target: ScSla1-D3
Assay: as above
Procedure, shortened: as §1

Binder | SPOT peptide array binding signal intensity
GAGERPRLVPRPINV | 20

Molecular target: SpAbp1-D1
Assay: as above
Procedure, shortened: as §1

Binder | SPOT peptide array binding signal intensity
GAGERPRLVPRPINV | 11

Molecular target: SpBbc1
Assay: as above
Procedure, shortened: as §1

Binder | SPOT peptide array binding signal intensity
GAGERPRLVPRPINV | 22.8

Molecular target: SpBzz1-D1
Assay: as above
Procedure, shortened: as §1

Binder | SPOT peptide array binding signal intensity
GAGERPRLVPRPINV | 384

Molecular target: SpBzz1-D2
Assay: as above
Procedure, shortened: as §1

Binder | SPOT peptide array binding signal intensity
GAGERPRLVPRPINV | 0.75

Molecular target: SpCyk3
Assay: as above
Procedure, shortened: as §1

Binder | SPOT peptide array binding signal intensity
GAGERPRLVPRPINV | 8

Molecular target: SpHof1
Assay: as above
Procedure, shortened: as §1

Binder | SPOT peptide array binding signal intensity
GAGERPRLVPRPINV | 5.5

Molecular target: SpHof1-2
Assay: as above
Procedure, shortened: as §1

Binder | SPOT peptide array binding signal intensity
GAGERPRLVPRPINV | 6

Molecular target: SpHof1-3
Assay: as above
Procedure, shortened: as §1

Binder | SPOT peptide array binding signal intensity
GAGERPRLVPRPINV | 5.75

Molecular target: SpHse1
Assay: as above
Procedure, shortened: as §1

Binder | SPOT peptide array binding signal intensity
GAGERPRLVPRPINV | ≤ 0

Molecular target: SpLsb1
Assay: as above
Procedure, shortened: as §1

Binder | SPOT peptide array binding signal intensity
GAGERPRLVPRPINV | 410

Molecular target: SpLsb4
Assay: as above
Procedure, shortened: as §1

Binder | SPOT peptide array binding signal intensity
GAGERPRLVPRPINV | 740

Molecular target: SpMyo1
Assay: as above
Procedure, shortened: as §1

Binder | SPOT peptide array binding signal intensity
GAGERPRLVPRPINV | 4.75

Molecular target: SpNbp2
Assay: as above
Procedure, shortened: as §1

Binder | SPOT peptide array binding signal intensity
GAGERPRLVPRPINV | ≤ 0

Molecular target: SpPex13
Assay: as above
Procedure, shortened: as §1

Binder | SPOT peptide array binding signal intensity
GAGERPRLVPRPINV | ≤ 0

Molecular target: SpRvs167
Assay: as above
Procedure, shortened: as §1

Binder | SPOT peptide array binding signal intensity
GAGERPRLVPRPINV | 6.67

Molecular target: SpSla1-D1-D2
Assay: as above
Procedure, shortened: as §1

Binder | SPOT peptide array binding signal intensity
GAGERPRLVPRPINV | 4

Molecular target: SpSla1-D3
Assay: as above
Procedure, shortened: as §1

Binder | SPOT peptide array binding signal intensity
GAGERPRLVPRPINV | 1
